The values that follow come from paper PMC4336329 (PLoS ONE, 2015).

In all, about 310,000 compounds went through this assay and about 14,000 (4.5%) showed an effect of 50% or more. Effects have a minus sign here. The list comes from a sample in which strong results are over-represented; it also holds similar structures and randomly drawn compounds.
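Also: peak tail current of the secondary pulse compared with the same well before compound.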

For the test, the target named is human ether-à-go-go-related gene (hERG) potassium channel (human, UniProt Q12809). The experiment in a line: primary screen, population patch clamp on CHO cells stably expressing hERG; higher = less effect of the substance.
human ether-à-go-go-related gene (hERG) potassium channel, sequence (Q12809 whole entry, looked up): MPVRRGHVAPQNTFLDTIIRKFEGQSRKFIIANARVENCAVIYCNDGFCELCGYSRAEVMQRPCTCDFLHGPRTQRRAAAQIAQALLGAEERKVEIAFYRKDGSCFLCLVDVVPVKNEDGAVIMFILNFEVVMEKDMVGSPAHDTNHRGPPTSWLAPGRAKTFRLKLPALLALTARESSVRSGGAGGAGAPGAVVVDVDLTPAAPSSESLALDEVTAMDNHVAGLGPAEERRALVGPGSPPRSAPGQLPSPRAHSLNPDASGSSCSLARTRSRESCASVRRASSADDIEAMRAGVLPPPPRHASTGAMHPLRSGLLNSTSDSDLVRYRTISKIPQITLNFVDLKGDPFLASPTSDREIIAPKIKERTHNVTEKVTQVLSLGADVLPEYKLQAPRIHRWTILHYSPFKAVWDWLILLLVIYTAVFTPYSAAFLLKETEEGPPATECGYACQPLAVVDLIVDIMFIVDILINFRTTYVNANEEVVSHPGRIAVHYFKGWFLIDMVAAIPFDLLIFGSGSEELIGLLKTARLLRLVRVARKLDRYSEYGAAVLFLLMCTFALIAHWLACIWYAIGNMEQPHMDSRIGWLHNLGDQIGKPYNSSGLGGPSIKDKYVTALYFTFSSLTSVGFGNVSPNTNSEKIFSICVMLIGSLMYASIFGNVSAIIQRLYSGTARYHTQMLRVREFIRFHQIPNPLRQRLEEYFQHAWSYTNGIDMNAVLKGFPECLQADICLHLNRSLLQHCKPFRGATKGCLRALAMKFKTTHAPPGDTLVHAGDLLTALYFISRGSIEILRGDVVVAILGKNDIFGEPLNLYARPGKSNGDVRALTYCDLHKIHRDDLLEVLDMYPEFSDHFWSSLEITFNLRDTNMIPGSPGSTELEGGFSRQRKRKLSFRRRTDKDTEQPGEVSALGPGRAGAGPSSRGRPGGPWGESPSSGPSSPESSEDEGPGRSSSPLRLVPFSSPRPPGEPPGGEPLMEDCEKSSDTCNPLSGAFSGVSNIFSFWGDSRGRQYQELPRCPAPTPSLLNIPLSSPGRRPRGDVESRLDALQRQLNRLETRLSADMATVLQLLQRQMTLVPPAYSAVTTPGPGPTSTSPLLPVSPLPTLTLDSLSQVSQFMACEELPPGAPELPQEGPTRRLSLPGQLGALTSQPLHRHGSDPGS
On to `COC(=O)c1ccccc1NC(=S)N1CCC(N2CCCCC2)CC1`, for which the “hERG current change (%, negative = inhibition) at 10uM” value came out at -12.2%.

As to `Cc1c(Cl)cccc1NC(=S)NCCc1ccccn1`, the “hERG current change (%, negative = inhibition) at 10uM” value stood at 9.25%.

As for `Cc1c(C)n(CC(O)CNCCO)c2ccccc12.O=C(O)C(=O)O` (stereo not drawn), the “hERG current change (%, negative = inhibition) at 10uM” value is given as 5.33%.

As to `COc1nccc(C(F)(F)F)c1C(=O)NC(=O)Nc1ccccc1`, the “hERG current change (%, negative = inhibition) at 10uM” value is given as -8.51%.

As to `COc1cc(OC)cc(C(=O)Nc2c(C)nn(-c3ccccc3)c2C)c1`, the “hERG current change (%, negative = inhibition) at 10uM” value was found to be -3.27%.

Regarding `CC1CCCCN1C(=O)COC(=O)C1CCN(S(=O)(=O)c2c(Cl)cccc2Cl)CC1` (stereo not drawn), the “hERG current change (%, negative = inhibition) at 10uM” value is given as -56.4%.

For `Cc1nnc(SCC(=O)Nc2ccc([N+](=O)[O-])cc2)n1CC1CCCO1` (stereo not drawn), the “hERG current change (%, negative = inhibition) at 10uM” value is given as -55.5%.

As to `COc1ccc(-n2nc(C(=O)NCC(=O)NCc3ccco3)c3ccccc3c2=O)c(OC)c1`, the “hERG current change (%, negative = inhibition) at 10uM” value stood at 11.3%.

With `COCCNC(=O)c1c[nH]c2ccc(S(=O)(=O)N3CCc4ccccc43)cc2c1=O`, the “hERG current change (%, negative = inhibition) at 10uM” value was 6.11%.

As to `Cc1ccc(-c2ccc(CO)o2)cc1N`, the “hERG current change (%, negative = inhibition) at 10uM” value is on record as 9.48%.

In the case of `COC(=O)C(Cc1ccccc1)OS(N)(=O)=O` (stereo not drawn), the “hERG current change (%, negative = inhibition) at 10uM” value is 16.1%.

For `C[C@]12C(=O)N(c3ccc(F)cc3)C(=O)N1[C@@H]1c3ccccc3OC[C@@H]1[C@H]2c1ccccc1`, the “hERG current change (%, negative = inhibition) at 10uM” value is 7.01%.

For the molecule `Cl.Fc1ccc(COc2cccc(CNCc3ccncc3)c2)cc1`, the “hERG current change (%, negative = inhibition) at 10uM” value is listed as -40.6%.

For `COc1ccc(/C=C(\C#N)C(=O)OCC(=O)NCc2ccccc2Cl)cc1`, the “hERG current change (%, negative = inhibition) at 10uM” value is reported as 6.86%.

In the case of `CN(CC(=O)Nc1ccccc1Cl)C(=O)COC(=O)c1cc([N+](=O)[O-])ccc1N1CCOCC1`, the “hERG current change (%, negative = inhibition) at 10uM” value worked out at -44.4%.

For `COc1ccc(NC(=O)N2CCN(c3ccc([N+](=O)[O-])cc3)CC2)cc1`, the “hERG current change (%, negative = inhibition) at 10uM” value was -36.9%.

For the molecule `COc1cc(OC)c2c(-c3ccccc3)cc(=O)oc2c1C(CCN1CCCCC1)c1ccc2c(c1)OCO2` (stereo not drawn), the “hERG current change (%, negative = inhibition) at 10uM” value is given as -53.2%.

`CC(C)S(=O)(=O)c1cnc(N2CCOCC2)nc1N`: the “hERG current change (%, negative = inhibition) at 10uM” value is 11.4%.

`COc1ccc(C(=O)CN(C(=O)c2ccc(Cl)cc2)N2C(=O)C3CCCCC3C2=O)cc1` (stereo not drawn): the “hERG current change (%, negative = inhibition) at 10uM” value is -6.63%.

Regarding `CCCCN(CC)C(=O)/C=C/c1cccc([N+](=O)[O-])c1`, the “hERG current change (%, negative = inhibition) at 10uM” value is on record as -63.5%.

As to `COc1ccc(-c2nn(-c3ccccc3)cc2/C=N/N2C(=O)CSC2=S)cc1`, the “hERG current change (%, negative = inhibition) at 10uM” value is given as -6.34%.

`Cc1ccc2c(CN3CCN(Cc4ccccc4)CC3)cc(=O)oc2c1C`: the “hERG current change (%, negative = inhibition) at 10uM” value is -55.3%.

With `CCCCCOC(=O)C1=C(C)NC(=O)NC1c1ccc2c(c1)OCO2` (stereo not drawn), the “hERG current change (%, negative = inhibition) at 10uM” value was determined as 6.41%.

For `Cc1sc2nc(C3CC3)nc(N3CCN(S(=O)(=O)c4ccc(F)cc4)CC3)c2c1C`, the “hERG current change (%, negative = inhibition) at 10uM” value is -0.18%.

As to `Cc1cc(C)n2nc(SCCOc3ccccc3)nc2n1`, the “hERG current change (%, negative = inhibition) at 10uM” value stood at -38.7%.

In the case of `Cc1ccc(C(=O)NCCCNC(=O)c2ccccn2)cc1`, the “hERG current change (%, negative = inhibition) at 10uM” value was determined as 5.5%.

Take `COc1cc(/C=N/NC(=O)COc2ccc(-n3cnnn3)cc2)ccc1OCC(N)=O`: the “hERG current change (%, negative = inhibition) at 10uM” value stood at 17.3%.

`COc1cc(CCC(=O)Nc2ccc(Cl)c(C(F)(F)F)c2)cc(OC)c1OC`: the “hERG current change (%, negative = inhibition) at 10uM” value is 13.1%.

On to `CN1CCc2c(sc3c2C(=O)NC(/C=C/c2ccco2)N3)C1` (stereo not drawn), for which the “hERG current change (%, negative = inhibition) at 10uM” value is -27.4%.

As to `COc1nc(OC)nc(N2CCC(C(=O)NCc3cccs3)CC2)n1`, the “hERG current change (%, negative = inhibition) at 10uM” value is -45%.

Take `COc1ccc(-c2noc(=O)n2Cc2ccccc2Cl)cc1`: the “hERG current change (%, negative = inhibition) at 10uM” value was found to be -8.73%.

On to `Nc1c(Cl)cc(C(=O)c2c3ccc(C(F)(F)F)cc3[n+]([O-])n2CCC[NH3+])cc1Cl.[Cl-]`, for which the “hERG current change (%, negative = inhibition) at 10uM” value is listed as -57.6%.

`CC12COC3(C(=O)Nc4ccc([N+](=O)[O-])cc4)CC1CCC32C` (stereo not drawn): the “hERG current change (%, negative = inhibition) at 10uM” value was -32.1%.

For the molecule `O=C1CSC(c2ccc([N+](=O)[O-])cc2)N1Cc1ccccc1` (stereo not drawn), the “hERG current change (%, negative = inhibition) at 10uM” value is given as -48.8%.

Consider `Cc1[nH]c2ccccc2c(=O)c1SC(F)(F)C(F)C(F)(F)F` (stereo not drawn), for which the “hERG current change (%, negative = inhibition) at 10uM” value is -5.97%.

`COc1ccc(-c2nc(CN3CCC(C(=O)NCC4CCCO4)CC3)c(C)o2)cc1OC` (stereo not drawn): the “hERG current change (%, negative = inhibition) at 10uM” value came to -20.9%.

Turning to `Cc1ccc(NS(=O)(=O)c2ccc(-c3ccc(=O)[nH]n3)o2)cc1N(C)C`, the “hERG current change (%, negative = inhibition) at 10uM” value is 1.5%.

Regarding `Cc1cccc2cc3ccccc3nc12`, the “hERG current change (%, negative = inhibition) at 10uM” value is reported as 4.66%.

For `CCOc1ccc(/C=N/NC(=O)c2ccc(Cn3cc(Br)cn3)o2)cc1`, the “hERG current change (%, negative = inhibition) at 10uM” value is -56.4%.

Consider `O=C(c1ccco1)N1CCN(C(=O)c2ccc(CS(=O)c3ccc(F)cc3)o2)CC1` (stereo not drawn), for which the “hERG current change (%, negative = inhibition) at 10uM” value stood at 11.8%.

For `O=C(OCc1ccc([N+](=O)[O-])cc1)c1ccccn1`, the “hERG current change (%, negative = inhibition) at 10uM” value was -28.2%.

Consider `O=c1cc(CSc2nc(NCc3ccccc3)c3ccccc3n2)nc2ccc(Cl)cn12`, for which the “hERG current change (%, negative = inhibition) at 10uM” value is on record as -59.3%.

`Cc1cc(=O)n2[nH]c(C(F)(F)F)c(-c3ccccc3)c2n1`: the “hERG current change (%, negative = inhibition) at 10uM” value was found to be 3.6%.

On to `Cl.O=C(CCCN1CCc2[nH]c3ccc(F)cc3c2C1)c1ccc(F)cc1`, for which the “hERG current change (%, negative = inhibition) at 10uM” value was -70.4%.

On to `Cc1ccccc1NC(=O)c1ccc(CN2CCc3ccccc3C2)cc1`, for which the “hERG current change (%, negative = inhibition) at 10uM” value is -16.4%.

On to `Cc1cc(C)cc(Oc2ccc(-c3nnc(-c4ccccc4)o3)cc2[N+](=O)[O-])c1`, for which the “hERG current change (%, negative = inhibition) at 10uM” value is 7.94%.

Take `COc1ccc(-n2c(SCC(=O)Nc3ccccc3)nc3c(c2=O)SCC3)cc1`: the “hERG current change (%, negative = inhibition) at 10uM” value is listed as -18.7%.

Regarding `COC(=O)c1c(NC(C)=O)sc(C(=O)Nc2ccccc2OC)c1C`, the “hERG current change (%, negative = inhibition) at 10uM” value was 16.2%.

For `CNC(=S)N1CCN(c2ccccc2OC)CC1`, the “hERG current change (%, negative = inhibition) at 10uM” value was 7.94%.

Turning to `CCOC(=O)N1CCN(C(=O)Cn2c(C)cc3ccccc3c2=O)CC1`, the “hERG current change (%, negative = inhibition) at 10uM” value was 3.68%.

For `CCCCCCSc1ncc(C#N)c(N)n1`, the “hERG current change (%, negative = inhibition) at 10uM” value was -4.45%.

Turning to `Cc1cc(OCC(=O)N2CCC(C(=O)O)(c3ccccc3)CC2)c2c(C)cc(=O)oc2c1`, the “hERG current change (%, negative = inhibition) at 10uM” value amounted to 11.6%.

For `C=CCNc1nc(-c2c(C)nc3ncccn23)cs1`, the “hERG current change (%, negative = inhibition) at 10uM” value came to -0.737%.

Regarding `Cc1cc(C(=O)Nc2ccccc2Cl)c2ccccc2n1`, the “hERG current change (%, negative = inhibition) at 10uM” value is given as -2.16%.
